MIN6 prolif = induces beta-cell replication in MIN6 cells | MIN6 cells proliferation, ATPlite luminescence, 48 h; cells starved in 0.2% serum; 100% = growth in 10% serum | proliferation, % at 10 µM | 330,000 tested, 0.29% active | AID 2380;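 active = compounds whose signal lies at least 3.5 SD above the mean of all wells on their plate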;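 note: 0% = DMSO-treated cells in low-serum medium and 100% = 10% serum control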
MOR-DOR ag = OPRM1-OPRD1 heterodimerization agonism; cells, luminescence; activation, % at 9.3 µM; 340,000 tested, 0.3% active; in the data active = activation above about 18%;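 note: 0% = vehicle-treated cells and 100% = reference agonist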
MOR-DOR inv ag = mu-delta opioid heterodimer inverse agonism. P35372+P41143. 340,000 tested, 0.21% active. cell-based MOR-DOR heterodimer luminescence. inhibition, % at 9.3 µM; in the data active = inhibition above about 22%, passing the limit was not always enough;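 note: 0% = cells with DMSO and 100% = wells without cells with DMSO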
p-CIP stab down = compounds decreasing mouse p/CIP protein stability; AID 1984; decrease of EGFP signal, % at 10 µM; F442A p/CIP-EGFP cells, EGFP fluorescence, 16 h; Q05BA5; 290,000 tested, 0.01% active;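 active = EGFP signal decrease of at least 30% at 10 µM or well 3 SD below plate mean, unless failing retest; inactive = the rest, including hits failing retest or dose response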
HTR5A inv ctr = counter-screen for OPRM1-OPRD1 inverse agonists: human HTR5A inverse agonism | inhibition, % at 9.3 µM | 340,000 tested, 0.083% active | HTR5A cell line, luminescence | AID 504634; in the data active = inhibition mostly above about 23%, no sharp cut-off; inactive = mostly below about 18%;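 note: 0% = cells with DMSO and 100% = no-cell wells with DMSO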
HTR5A ag = HTR5A agonism, opioid heterodimer counter-screen; P47898; activation, % at 9.3 µM; 340,000 tested, 0.61% active; HTR5A agonist assay, luminescence, cell-based; in the data active = activation mostly above about 9.5%, no sharp cut-off; inactive = mostly below about 7.6%;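 note: 0% = cells with vehicle only and 100% = reference agonist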
* = called active by the depositor; x = no result shown. An excerpt weighted towards active compounds, which were near 1.4% of everything screened.

SMILES | MIN6 prolif | MOR-DOR ag | MOR-DOR inv ag | p-CIP stab down | HTR5A inv ctr | HTR5A ag
CC(OC(=O)CNS(=O)(=O)c1ccc(C#N)cc1)C(=O)Nc1ccc(Cl)cn1 (stereo unspecified) | 1 | -1 | 8 | x | 2 | 11*
O=C(Nc1nc(-c2cccc3ccccc23)cs1)c1cnccn1 | 0 | -1 | 5 | -6 | -26 | 10*
COc1ccc(S(=O)(=O)N2CCN(C(=O)CCSc3ccccc3)CC2)cc1 | -2 | 1 | -6 | x | -4 | 2
CC(C)[C@H](NS(=O)(=O)c1cccc(C(F)(F)F)c1)C(=O)OCC(=O)NC(=O)NCc1ccco1 | 2 | 4 | -15 | x | 8 | -3
Cc1cccc2c1N(CCCOc1ccc(C(C)(C)C)cc1)C(=O)C2=O | -6 | -5 | 30* | 0 | -14 | 5
O=C(c1ccc(Cl)c(S(=O)(=O)NCc2ccco2)c1)N1CCN(c2ccccc2F)CC1 | 1 | -2 | 10 | 0 | -86 | 13*
O=C(NCc1ccc2c(c1)OCO2)c1cc(-c2ccccc2Cl)on1 | -2 | 0 | -2 | 4 | -15 | 0
CCOc1ccc(NC(=O)C/C(C)=N/NC(=O)COc2ccc(Br)cc2C)cc1 | 0 | 1 | -8 | 2 | -24 | 6
COc1ccc(C(=O)CSc2[nH]c(=O)cc(C(F)(F)F)c2C#N)cc1 | -3 | -1 | 3 | -4 | -34 | 5
Cc1ccc(-n2c(=O)[nH]c3c(C(N)=O)nc(-c4ccc(C)o4)nc32)cc1 | 0 | 3 | -18 | -1 | -41 | 11*
c1cnc2ccc3c(c2c1)COCO3 | x | -3 | 13 | x | -18 | 5
COc1ccc(C(=O)N/N=C\c2ccc(OC)c(COc3ccccc3Br)c2)c(OC)c1 | -2 | 3 | -21 | -10 | -20 | 10*
CCOc1ccc(NC(=O)Cn2nnc(C(=O)NCc3ccc4c(c3)OCO4)c2N)cc1 | -5 | 9 | -45 | 2 | -28 | 13*
CCn1c(=O)cc(SCC(=O)N2CCN(c3ccccc3F)CC2)c2ccccc21 | -5 | -1 | 6 | -9 | -9 | 13*
O=C(O)Cc1c[nH]c2ccccc12 | -4 | -3 | 15 | x | -52 | 4
CC(=O)Nc1nc2n(n1)C(c1ccccc1)C=C(c1ccccc1)N2 (stereo unspecified) | 1 | -3 | 17 | -16 | 32* | -12
CC1CCC(NC(=O)CSc2nnc(-c3cccnc3)o2)CC1 (stereo unspecified) | -3 | -5 | 19 | x | -4 | 4
O=C1NC2(CCCCC2)C(=O)N1CC(=O)N1CCc2ccccc21 | 1 | 0 | 2 | x | -40 | 11*
Cc1cc(=O)c(C(=O)O)nn1-c1cccc(C(F)(F)F)c1 | 1 | -3 | 14 | -8 | 13 | -2
CCOc1[nH]n(-c2ccccc2)c(=O)c1C=Nc1ccccc1 | -1 | 0 | -3 | 3 | 7 | 13*
COc1ccc(N(C(=O)CCl)C(C(=O)NCCc2ccccc2)c2cccs2)cc1Cl (stereo unspecified) | x | 66* | -394 | 8 | -145 | 54*
CCc1nnc(SCC(=O)NC2CCCC2)nc1CC | -2 | -4 | 19 | -6 | -9 | 9.8*
CSc1ncccc1C(=O)OCC(=O)NCc1ccccc1 | -2 | -3 | 12 | x | 12 | 13*
O=C(O)C1CCc2nc(NCc3ccccc3)nc(NCc3ccccc3)c2C1 (stereo unspecified) | x | -1 | 4 | x | -5 | 1
CCC(C)Sc1ccc(-c2nc3ccc(C)cn3c2NCc2ccccc2)cc1OC (stereo unspecified) | -8 | 8 | -46 | x | -33 | 11*
SMILES | MIN6 prolif | MOR-DOR ag | MOR-DOR inv ag | p-CIP stab down | HTR5A inv ctr | HTR5A ag
CC(C)(C)OC(=O)N1CCC[C@H]1C(=O)Nc1ccc(C#N)cc1 | 7 | -1 | 3 | -4 | -37 | 9.6*
CC(NC(=O)c1ccc(F)cc1)c1ccccc1 (stereo unspecified) | 2 | -1 | 8 | -4 | -9 | 10*
COc1cc([N+](=O)[O-])cc(/C=N/NC(=O)c2ccc(NC(=O)c3ccc(C)cc3)cc2)c1O | -5 | 0 | -2 | 3 | -17 | 6
CC1(C)c2[nH]c3ccccc3c2C[C@@H]2C(=O)N(Cc3ccccc3)C(=O)N21 | -6 | 1 | -4 | x | -7 | 1
CCN(CC(=O)NCc1cccs1)C(=O)c1ccc(-c2ccccc2F)o1 | 2 | -2 | 9 | x | 11 | -3
Cc1cc(=O)[nH]c(SCC(=O)Nc2ccc(Br)cn2)n1 | 0 | 2 | -11 | 0 | -35 | 13*
COc1ccc(CCNC(=O)CC2SC(=NCc3ccccc3OC)NC2=O)cc1 (stereo unspecified) | -1 | -2 | 8 | 5 | -2 | 1
COc1cc(C2c3cc4c(cc3OC(NCCc3ccccc3)C2C)OCO4)cc(OC)c1OC (stereo unspecified) | x | 0 | -1 | x | -45 | 11*
CC(C)CCC1(CCO)C(=O)N=C(N)NC1=O (stereo unspecified) | x | -1 | 6 | x | 12 | -3
C(=N/Nc1nc(-c2ccccc2)cc(-c2ccccc2)n1)/c1cccnc1 | -3 | 3 | -15 | -20 | 14 | 4
NC(=O)C1CCCN(CC(O)COCc2ccc(Cl)cc2)C1 (stereo unspecified) | -4 | -2 | 8 | -9 | -6 | 2
COc1ccc(-c2nnc(SCC(=O)NC(=O)Cc3ccccc3)n2C)cc1 | -3 | 0 | -1 | x | 10 | 2
CCN(c1ccccc1)S(=O)(=O)c1ccc(Cl)c(NC(=O)CSc2ncn[nH]2)c1 | -1 | -1 | 6 | 0 | -39 | 1
CCOC(=O)c1cnn(C)c1NC(=O)c1ccc(Cl)cc1Cl | -3 | -3 | 14 | -1 | -13 | 4
CC1CCC(NC(=O)CCS(=O)(=O)c2ccc3c(c2)CCN3C(=O)C2CC2)CC1 (stereo unspecified) | -1 | -3 | 13 | -6 | -17 | 10*
COC(=O)CN(C)C(=O)CC1C(=O)NCCN1CC(C)(C)C (stereo unspecified) | 0 | 1 | -10 | -9 | -14 | 13*
Cc1cc(NC(=O)c2cc3cccc([N+](=O)[O-])c3[nH]2)ccc1F | -4 | 6 | -30 | 2 | -36 | 12*
COc1ccccc1NS(=O)(=O)c1cccc(C(=O)NCC(c2cccs2)N2CCOCC2)c1 (stereo unspecified) | -4 | 0 | 0 | x | 6 | -2
COc1ccc(CNC(=O)CN2C(=O)C(C)N(c3ccc(C)cc3)C2=O)cc1 (stereo unspecified) | 0 | -1 | 8 | 2 | -8 | 12*
Cc1ccc(C(C)C)c(OCc2ccc(C(=O)N/N=C/c3ccc(O)c(O)c3)cc2)c1 | 0 | 3 | -19 | -29 | -38 | 14*
COc1ccc(-c2cc(C(=O)OCC(=O)c3ccc(C)c([N+](=O)[O-])c3)c3ccccc3n2)cc1 | 0 | -2 | 12 | -16 | -26 | -1
COc1cccc(NS(=O)(=O)NC(=O)c2c(C)[nH]c3ccccc23)c1 | -1 | -5 | 24 | 3 | 17 | 1
